# Measured values taken from PubChem BioAssay AID1159580 (chemical genetic matrix, 2015).
# The whole screen tested about 5,500 compounds, of which about 2,000 (36%) were called active. Inconclusive results (about 18%) are left out. The list shows a part of the results. Values without a mark were called inactive. No stated cut-off is given here; in the data, active means normalized growth mostly below about 0.91 (no sharp cut-off); inconclusive means no clear call, values can overlap the other calls; inactive means mostly above about 0.92.
# Assay: chemical genetic growth profiling, strain panel (AID 1159580);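 further: tested at 20 µM; growth read once vehicle control cultures reached saturation at 30 °C; 1 = growth at the plate median or of vehicle wells; lower values mean less growth of the strain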
# Details: growth OD
smiles,measurement,setting,value
C#CC1(O)CCC2C3CCC4=CC(=O)CCC4(C)C3CCC21C (stereo unspecified),normalized growth,"S. cerevisiae deletion strains, locus YKL009W, strain mrt4, active compounds read low",0.945
same,normalized growth,"S. cerevisiae deletion strains, locus YKL068W, active compounds read low",0.991
same,normalized growth,"S. cerevisiae deletion strains, locus YKL085W, strain MDH1 (second series), active compounds read low",0.99
same,normalized growth,"S. cerevisiae deletion strains, locus YKL085W, strain MDH1, active compounds read low",0.99
same,normalized growth,"S. cerevisiae deletion strains, locus YKL160W, strain elf1, active compounds read low",0.979
same,normalized growth,"S. cerevisiae deletion strains, locus YKL190W, strain CNB1, active compounds read low",0.997
same,normalized growth,"S. cerevisiae deletion strains, locus YKR001C, strain vps1, active compounds read low",0.99
same,normalized growth,"S. cerevisiae deletion strains, locus YKR026C, strain gcn3, active compounds read low",0.991
same,normalized growth,"S. cerevisiae deletion strains, locus YKR091W, strain srl3, active compounds read low",0.977
same,normalized growth,"S. cerevisiae deletion strains, locus YLL001W, strain dnm1, active compounds read low",1
same,normalized growth,"S. cerevisiae deletion strains, locus YLL026W, active compounds read low",0.986
same,normalized growth,"S. cerevisiae deletion strains, locus YLL041C, strain sdh2, active compounds read low",0.998
same,normalized growth,"S. cerevisiae deletion strains, locus YLR027C, strain aat2, active compounds read low",0.986
same,normalized growth,"S. cerevisiae deletion strains, locus YLR039C, strain RIC1, active compounds read low",1.31
same,normalized growth,"S. cerevisiae deletion strains, locus YLR058C, strain SHM2, active compounds read low",0.986
same,normalized growth,"S. cerevisiae deletion strains, locus YLR102C, strain apc9, active compounds read low",0.978
same,normalized growth,"S. cerevisiae deletion strains, locus YLR113W, strain HOG1, active compounds read low",1.03
same,normalized growth,"S. cerevisiae deletion strains, locus YLR221C, strain rsa3, active compounds read low",1
same,normalized growth,"S. cerevisiae deletion strains, locus YLR258W, strain gsy2, active compounds read low",0.983
same,normalized growth,"S. cerevisiae deletion strains, locus YLR262C, strain YPT6 (second series), active compounds read low",1.05
same,normalized growth,"S. cerevisiae deletion strains, locus YLR262C, strain YPT6, active compounds read low",1.2
same,normalized growth,"S. cerevisiae deletion strains, locus YLR268W, strain sec22, active compounds read low",0.987
same,normalized growth,"S. cerevisiae deletion strains, locus YLR320W, strain mms22, active compounds read low",0.997
same,normalized growth,"S. cerevisiae deletion strains, locus YLR330W, strain CHS5, active compounds read low",0.988
same,normalized growth,"S. cerevisiae deletion strains, locus YLR342W, strain FKS1 (second series), active compounds read low",0.909
same,normalized growth,"S. cerevisiae deletion strains, locus YLR342W, strain FKS1, active compounds read low",0.988
same,normalized growth,"S. cerevisiae deletion strains, locus YLR357W, strain rsc2, active compounds read low",1
same,normalized growth,"S. cerevisiae deletion strains, locus YLR370C, strain arc18, active compounds read low",0.975
same,normalized growth,"S. cerevisiae deletion strains, locus YLR371W, strain rom2, active compounds read low",0.987
same,normalized growth,"S. cerevisiae deletion strains, locus YLR384C, strain iki3, active compounds read low",0.99
same,normalized growth,"S. cerevisiae deletion strains, locus YLR418C, strain cdc73, active compounds read low",0.921
same,normalized growth,"S. cerevisiae deletion strains, locus YML016C, strain PPZ1, active compounds read low",0.989
same,normalized growth,"S. cerevisiae deletion strains, locus YML032C, strain rad52, active compounds read low",0.99
same,normalized growth,"S. cerevisiae deletion strains, locus YML120C, strain ndi1, active compounds read low",0.99
same,normalized growth,"S. cerevisiae deletion strains, locus YML124C, strain tub3, active compounds read low",0.991
same,normalized growth,"S. cerevisiae deletion strains, locus YMR058W, strain fet3, active compounds read low",0.948
same,normalized growth,"S. cerevisiae deletion strains, locus YMR078C, strain ctf18, active compounds read low",0.976
same,normalized growth,"S. cerevisiae deletion strains, locus YMR125W, strain sto1, active compounds read low",0.967
same,normalized growth,"S. cerevisiae deletion strains, locus YMR129W, active compounds read low",0.988
same,normalized growth,"S. cerevisiae deletion strains, locus YMR205C, strain PFK2, active compounds read low",0.991
same,normalized growth,"S. cerevisiae deletion strains, locus YMR223W, strain ubp8, active compounds read low",0.957
same,normalized growth,"S. cerevisiae deletion strains, locus YMR231W, strain pep5, active compounds read low",0.997
same,normalized growth,"S. cerevisiae deletion strains, locus YMR263W, strain SAP30, active compounds read low",1.01
same,normalized growth,"S. cerevisiae deletion strains, locus YMR307W, strain GAS1, active compounds read low",1.14
same,normalized growth,"S. cerevisiae deletion strains, locus YNL067W, strain RPL9B, active compounds read low",1.02
same,normalized growth,"S. cerevisiae deletion strains, locus YNL071W, strain lat1, active compounds read low",1
same,normalized growth,"S. cerevisiae deletion strains, locus YNL153C, strain GIM3, active compounds read low",1.04
same,normalized growth,"S. cerevisiae deletion strains, locus YNL183C, strain NPR1, active compounds read low",0.955
same,normalized growth,"S. cerevisiae deletion strains, locus YNL209W, strain ssb2, active compounds read low",0.988
same,normalized growth,"S. cerevisiae deletion strains, locus YNL233W, strain BNI4, active compounds read low",1.02
same,normalized growth,"S. cerevisiae deletion strains, locus YNL248C, strain rpa49, active compounds read low",0.987
same,normalized growth,"S. cerevisiae deletion strains, locus YNL250W, strain rad50, active compounds read low",0.978
same,normalized growth,"S. cerevisiae deletion strains, locus YNL271C, strain bni1, active compounds read low",0.979
same,normalized growth,"S. cerevisiae deletion strains, locus YNL298W, strain CLA4, active compounds read low",0.954
same,normalized growth,"S. cerevisiae deletion strains, locus YNL307C, strain MCK1, active compounds read low",0.906 (active)
same,normalized growth,"S. cerevisiae deletion strains, locus YNL322C, strain KRE1 (second series), active compounds read low",1
same,normalized growth,"S. cerevisiae deletion strains, locus YNR049C, strain mso1, active compounds read low",0.965
same,normalized growth,"S. cerevisiae deletion strains, locus YNR052C, strain pop2, active compounds read low",0.966
same,normalized growth,"S. cerevisiae deletion strains, locus YOL147C, strain pex11, active compounds read low",0.994
same,normalized growth,"S. cerevisiae deletion strains, locus YOR001W, strain rrp6, active compounds read low",0.998
same,normalized growth,"S. cerevisiae deletion strains, locus YOR061W, strain CKA2, active compounds read low",0.986
same,normalized growth,"S. cerevisiae deletion strains, locus YOR069W, strain VPS5, active compounds read low",0.981
same,normalized growth,"S. cerevisiae deletion strains, locus YOR070C, strain gyp1, active compounds read low",0.992
same,normalized growth,"S. cerevisiae deletion strains, locus YOR080W, strain dia2, active compounds read low",0.972
same,normalized growth,"S. cerevisiae deletion strains, locus YOR083W, strain WHI5, active compounds read low",0.948
same,normalized growth,"S. cerevisiae deletion strains, locus YOR106W, strain vam3, active compounds read low",0.965
same,normalized growth,"S. cerevisiae deletion strains, locus YOR136W, strain idh2, active compounds read low",0.977
same,normalized growth,"S. cerevisiae deletion strains, locus YOR144C, strain elg1, active compounds read low",0.975
same,normalized growth,"S. cerevisiae deletion strains, locus YOR184W, strain ser1, active compounds read low",0.87 (active)
same,normalized growth,"S. cerevisiae deletion strains, locus YOR231W, strain MKK1, active compounds read low",1.02
same,normalized growth,"S. cerevisiae deletion strains, locus YOR265W, strain rbl2, active compounds read low",0.988
same,normalized growth,"S. cerevisiae deletion strains, locus YOR270C, strain vph1, active compounds read low",0.727 (active)
same,normalized growth,"S. cerevisiae deletion strains, locus YOR290C, strain snf2, active compounds read low",0.974
same,normalized growth,"S. cerevisiae deletion strains, locus YOR316C, strain cot1, active compounds read low",0.979
same,normalized growth,"S. cerevisiae deletion strains, locus YPL051W, strain arl3, active compounds read low",1.01
same,normalized growth,"S. cerevisiae deletion strains, locus YPL078C, strain atp4, active compounds read low",0.987
same,normalized growth,"S. cerevisiae deletion strains, locus YPL106C, strain sse1, active compounds read low",0.985
same,normalized growth,"S. cerevisiae deletion strains, locus YPL240C, strain hsp82, active compounds read low",0.988
same,normalized growth,"S. cerevisiae deletion strains, locus YPL241C, strain CIN2, active compounds read low",0.99
same,normalized growth,"S. cerevisiae deletion strains, locus YPL256C, strain CLN2, active compounds read low",0.994
same,normalized growth,"S. cerevisiae deletion strains, locus YPR119W, strain clb2, active compounds read low",0.983
same,normalized growth,"S. cerevisiae deletion strains, locus YPR141C, strain kar3, active compounds read low",0.982
same,normalized growth,"S. cerevisiae deletion strains, locus YPR163C, strain tif3, active compounds read low",0.977
same,normalized growth,"S. cerevisiae deletion strains, locus YPR167C, strain met16, active compounds read low",0.97
same,normalized growth,"S. cerevisiae deletion strains, strain wtn01, active compounds read low",0.955
same,normalized growth,"S. cerevisiae strains, strain wild type, active compounds read low",0.99
